From PubChem BioAssay (NCATS)
Where “and” joins values, the source holds several entries; their conditions need not be identical. Equal values may be shown once. Records with an inconclusive call do not appear. Calls of active or inactive are those of the source. Unless noted, calls come from the whole dose curve; as a rule, active = well fitted curve in the direction sought with a large enough effect; inconclusive = small, poorly fitted or top-dose-only effect, or another doubt; inactive = no such curve, though single readings can be large; an effect the other way counts as inactive or inconclusive.

Tests used:
[1] = Cellular Toxicity (caspase-3) HUV-EC-C (AID 656);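 note: 0% = DMSO basal and 100% = 100 µM tamoxifen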
Summary of the method: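 HUV-EC-C endothelial cells, 1000/well, were pre-incubated 5 hr at 37°C, then exposed to compounds for 16 hr at 37°C. Caspase-Glo 3/7 luminescence was read after 20 min at room temperature. AC50 came from Hill fits, normalized to DMSO and 100 uM tamoxifen.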

[2] = Cellular Toxicity (caspase-3) SHSY5Y (AID 657)
Summary of the method: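 SH-SY5Y human neuroblastoma cells (1500/well) were treated with compounds for 16 h at 37 °C, then Caspase-Glo 3/7 luminescence was read after 1 h at room temperature. Data normalized to DMSO and 10 uM staurosporine; AC50 from Hill fits.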

[3] = Cellular Toxicity (caspase-3) SK-N-SH (AID 661);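 note: 0% = DMSO basal and 100% = 10 µM staurosporine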
Summary of the method: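 Human neuroblastoma SK-N-SH, 1500 cells/well, 5 hr pre-incubation, then compound 16 hr, 37 °C. Caspase-Glo 3/7 reagent, 1 hr RT, luminescence. Norm. to DMSO/10 uM staurosporine; Hill-fit AC50.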

[4] = Cellular Toxicity (caspase-3) H-4-II-E (AID 663); conditions: Potency: caspase-3 activation;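 note: cells exposed to compound for 16 hr before readout; 0% = DMSO basal and 100% = 100 µM tamoxifen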
Summary of the method: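 Luminescence from caspase-cleaved aminoluciferin substrate, read 20 min after reagent addition, reports caspase 3/7 activation in rat H-4-II-E cells after 16 hr compound exposure. Normalized to DMSO (basal) and 100 uM tamoxifen (100%); AC50 from Hill fits.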

[5] = Cell Viability - LYMP1-002 - Assay at 16 hr (AID 948);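 note: 0% = DMSO alone and full effect = 92 µM tetraoctylammonium bromide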
Summary of the method: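 Human lymphoblastoid cells (LYMP1-002), 2500/well, were preincubated 5 hr at 37 C, then exposed to compounds for 16 hr at 37 C in complete medium. Cellular ATP was read by CellTiter-Glo luminescence after 30 min at room temperature; AC50 from Hill fits.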

[6] = MultiTox-Fluor Cytotoxicity Assay - LYMP1-002 - Dead Cells (AID 960); note: nearly all actives have a fitted effect of over 60% in size
Summary of the method: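 LYMP1-002 cells 2500/well; 5 hr 37 C pre-incubation; compound 16 hr 37 C; MultiTox-Fluor reagent 60 min RT; dead-cell fluor Ex/Em 485/520. Norm. to DMSO (0%) vs 15 uM tetraoctylammonium bromide (100%); Hill AC50.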

[7] = Cell Viability - LYMP1-003 - Assay at 40 hr (AID 964); note: series mostly up to about 92 µM; % is set by controls: 0 for no effect and ±100 for the full control effect; nearly all actives have a fitted effect of over 60% in size
Summary of the method: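 Cells were seeded at 2500 per well and incubated 5 hr at 37 C. Compounds were added across a concentration series and left 40 hr at 37 C. CellTiter-Glo was added for 30 min at room temperature before luminescence reading.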

[8] = Cell Viability - LYMP2-003 (AID 965);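 note: cells exposed to compounds for 24 h before reading; 0% = DMSO only and full effect = 92 µM tetraoctylammonium bromide; nearly all actives have a fitted effect of over 50% in size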
Summary of the method: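 Human lymphoblastoid cells (2500/well) were pre-incubated 5 hr at 37 C, then exposed to compounds over a concentration range for 24 hr at 37 C. Intracellular ATP was read by CellTiter-Glo luminescence; AC50 came from Hill-equation fits.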

[9] = Cell Viability - LYMP2-009 (AID 968);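 note: series mostly up to about 92 µM; 0% = DMSO alone and the full-kill end = tetraoctylammonium bromide at 92 µM; nearly all actives have a fitted effect of over 55% in size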
[10] = Cell Viability - LYMP2-011 (AID 969);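 note: 0% = DMSO only and full inhibition = 92 µM tetraoctylammonium bromide; nearly all actives have a fitted effect of over 60% in size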
Summary of the method: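 2500 cells/well, 5 hr 37 C; compound added, 24 hr 37 C; CellTiter-Glo 30 min RT; luminescence. qHTS concentration-response, Hill-equation AC50. Tetraoctylammonium bromide positive control.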

[11] = Cell Viability - LYMP2-013 (AID 970);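 note: series mostly up to about 92 µM; 0% = DMSO only and full inhibition = tetraoctylammonium bromide control; nearly all actives have a fitted effect of over 55% in size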
Summary of the method: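 qHTS; 2500 lymphoblastoid cells/well; 5 hr 37 C settle; cpd 24 hr 37 C; CellTiter-Glo, 30 min RT; luminescence. AC50 = Hill fit.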

[12] = Cell Viability - LYMP2-017 (AID 972); note: series mostly up to about 92 µM; % is set by controls: 0 for no effect and ±100 for the full control effect; nearly all actives have a fitted effect of over 55% in size
Summary of the method: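 2500 cells/well, 5 h 37 C; cpd 24 h 37 C in complete medium; CellTiter-Glo, 30 min RT; luminescence (ATP). AC50 via Hill fit, qHTS.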

[13] = Cell Viability - LYMP2-023 (AID 975);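 note: cellular ATP measured by luciferase luminescence as viability proxy; series mostly up to about 92 µM; plate controls were DMSO only for no effect and 92 µM tetraoctylammonium bromide control for full effect; nearly all actives have a fitted effect of over 55% in size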
Summary of the method: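 2500 cells/well, 5 hr 37 C; cpd 24 hr 37 C; CellTiter-Glo, 30 min RT; luminescence. qHTS conc-response, Hill fit -> AC50. Pos ctrl tetraoctylammonium bromide.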

[14] = Cell Viability - LYMP2-002 (AID 977);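 note: series mostly up to about 92 µM; plate controls were DMSO only for no effect and 92 µM tetraoctylammonium bromide for full effect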
Summary of the method: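 Luminescent ATP readout (CellTiter-Glo, 30 min room temperature) after 24 h compound exposure at 37 C of a human lymphoblastoid line, 2500 cells/well. AC50 values derived by standard Hill fitting of qHTS concentration-response data.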

[15] = Cell Viability - LYMP2-012 (AID 982)
[16] = target: Retinoic acid receptor RXR-alpha (Homo sapiens) (UniProt P19793); assay: qHTS assay for small molecule agonists of retinoid X receptor alpha signaling (AID 588544; calls by dose curve;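 note: 0% = DMSO basal wells and 100% = reference agonist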)
[17] = target: Retinoic acid receptor RXR-alpha (Homo sapiens) (UniProt P19793); assay: qHTS assay for small molecule antagonists of retinoid X receptor alpha signaling (AID 588546; active = well fitted inhibition curve with a large enough effect in the signal ratio, with a control signal flat, not every such curve was filed as active; the % refers to the signal ratio;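 note: cells stimulated with 9-cis-retinoic acid as agonist; % is set by controls: 0 for no effect and ±100 for the full control effect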); conditions: HEK293T RXRa-UAS-bla, beta-lactamase ratio, antagonist mode
Summary of the method: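 Beta-lactamase reporter inhibition, read as CCF4 fluorescence ratio (ex 405, em 460/530 nm) after 2 h at RT. HEK293T UAS-bla cells, 2500/well, were stimulated with 9-cis-RA at 500 or 100 nM final alongside test compound for 18 h at 37 C.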

[18] = qHTS assay for small molecule activators of the p53 signaling pathway (AID 651743; active = well fitted activation curve with a large enough effect in the signal ratio, not every such curve was filed as active; the % refers to the signal ratio; note: series mostly up to about 92 µM; % of control where 0% means no effect); conditions: HCT-116 p53RE-bla, beta-lactamase FRET ratio, 16 h; activation: stronger effect = higher value
Summary of the method: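 Cell-based beta-lactamase reporter (p53 response elements, HCT-116 background). After a 5-hour preincubation, cells received compound for 16 hours at 37 C; substrate development ran 2 hours at room temperature.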

[19] = Cell Viability - LYMP1-003 - Assay at 24 hr (AID 963);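 note: plate controls were DMSO only for no effect and tetraoctylammonium bromide positive control for full effect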
Summary of the method: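 Cells seeded at 2500/well, 5 hr at 37 C; compounds added; 24 hr at 37 C; CellTiter-Glo added, 30 min room temperature; luminescence read. Decrease in ATP taken as cytotoxicity, AC50 from Hill modelling.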

[20] = qHTS assay for small molecule agonists of the antioxidant response element (ARE) signaling pathway measured by Nrf2-dependant transcriptional activity - cell viability counter screen (AID 720653; active = well fitted curve in the direction sought with a large enough effect in the repeat runs; an effect the other way counts as inactive or inconclusive; note: % is set by controls: 0 for no effect and ±100 for the full control effect); conditions: ARE-bla HepG2 viability, CellTiter-Glo ATP luminescence, 16 h; stronger effect = lower value
Summary of the method: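 ARE-bla HepG2 cells (2,000/well) rested 5 hrs at 37C/5% CO2, then exposed to compounds in DMSO for 16 hrs. Viability was read in the same wells as intracellular ATP by luminescence, 30 min at room temperature after reagent addition.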

Retinoic acid receptor RXR-alpha (Homo sapiens), sequence (P19793 whole entry, looked up): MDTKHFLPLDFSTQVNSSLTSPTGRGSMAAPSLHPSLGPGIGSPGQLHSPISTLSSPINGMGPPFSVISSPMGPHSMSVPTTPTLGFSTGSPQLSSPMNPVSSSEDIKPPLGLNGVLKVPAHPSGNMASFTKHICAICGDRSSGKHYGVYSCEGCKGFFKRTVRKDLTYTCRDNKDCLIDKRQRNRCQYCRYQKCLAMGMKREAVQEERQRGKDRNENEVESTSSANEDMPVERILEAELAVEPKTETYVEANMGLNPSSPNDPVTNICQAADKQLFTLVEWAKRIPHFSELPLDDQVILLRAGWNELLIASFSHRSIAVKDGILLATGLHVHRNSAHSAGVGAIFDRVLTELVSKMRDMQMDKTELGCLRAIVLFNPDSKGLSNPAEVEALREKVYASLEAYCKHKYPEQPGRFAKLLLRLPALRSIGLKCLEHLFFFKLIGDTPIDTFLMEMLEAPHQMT

CCC/C=N/O
inactive: outcome [1] | outcome [2] | Potency [3] | Potency [4] | outcome [5] | Potency [6] | Potency [7] | Potency [8] | Potency [9] | Potency [10] | Potency [11] | Potency [12] | Potency [13] | Potency [14] | Potency [15] | outcome [16] | max response [17] -0.259% | activation [18] 2.09%

FC(Cl)(Cl)Cl
inactive: outcome [1] | outcome [2] | Potency [3] | Potency [4] | outcome [5] | outcome [19] | Potency [7] | Potency [8] | Potency [10] | Potency [11] | Potency [13] | Potency [14] | Potency [15] | outcome [16] | max response [17] -1.5% | activation [18] -3.53% | max response [20] -4.09%

S=C1NCCN1
inactive: outcome [1] | outcome [2] | Potency [4] | Potency [6] | outcome [19] | Potency [7] | Potency [8] | Potency [9] | Potency [10] | Potency [14] | Potency [15] | outcome [16] | max response [17] -12.1% and 9.5% | activation [18] -4.05% and -5.02%

CCOC(=O)CBr
inactive: outcome [2] | Potency [3] | Potency [4] | outcome [5] | Potency [6] | outcome [19] | Potency [8] | Potency [10] | Potency [11] | Potency [12] | Potency [13] | Potency [15] | outcome [16] | max response [17] -3.36% | activation [18] -2.17% | max response [20] 1.03%

CC(C)OC(=O)Cc1ccccc1
inactive: outcome [1] | outcome [2] | Potency [3] | Potency [4] | outcome [5] | outcome [19] | Potency [7] | Potency [8] | Potency [9] | Potency [10] | Potency [11] | Potency [12] | Potency [14] | Potency [15] | outcome [16] | max response [17] 8.61% | activation [18] -2.84% | max response [20] -4.02%

Nc1cc(Cl)cc(Cl)c1
inactive: outcome [2] | Potency [3] | outcome [5] | Potency [6] | Potency [7] | Potency [8] | Potency [9] | Potency [10] | Potency [11] | Potency [12] | Potency [13] | Potency [14] | Potency [15] | max response [17] 0.872% | activation [18] 1.82%

CCC#N
inactive: outcome [1] | outcome [2] | Potency [3] | Potency [4] | Potency [6] | Potency [7] | Potency [8] | Potency [10] | Potency [12] | Potency [13] | Potency [14] | Potency [15] | outcome [16] | max response [17] 10.5% | max response [20] 13.6%

Nc1ccc(Cc2ccc(N)cc2)cc1
inactive: outcome [1] | outcome [2] | Potency [4] | outcome [19] | Potency [8] | Potency [9] | Potency [10] | Potency [11] | Potency [12] | Potency [13] | Potency [14] | outcome [16] | max response [17] -0.525% and -18.2% | activation [18] -1.69% and -2.54% | max response [20] -0.954% and 9.87%

CCBr
inactive: outcome [1] | outcome [2] | Potency [4] | outcome [5] | Potency [6] | outcome [19] | Potency [8] | Potency [9] | Potency [10] | Potency [11] | Potency [12] | Potency [13] | outcome [16] | activation [18] 1.32% | max response [20] -4.15%

BrCCc1ccccc1
inactive: outcome [2] | Potency [4] | outcome [5] | Potency [6] | outcome [19] | Potency [7] | Potency [8] | Potency [9] | Potency [10] | Potency [11] | Potency [12] | Potency [13] | Potency [14] | Potency [15] | outcome [16] | max response [17] 9.1% | activation [18] -5.87% | max response [20] -7.12%

ClCC(Br)CBr (stereo not drawn)
inactive: outcome [1] | outcome [2] | Potency [3] | Potency [4] | outcome [5] | Potency [6] | Potency [7] | Potency [8] | Potency [9] | Potency [10] | Potency [11] | Potency [12] | Potency [13] | Potency [15] | outcome [16] | activation [18] -3.3% | max response [20] 3.72%

Cc1ccc(N)c(C)c1
inactive: outcome [1] | outcome [2] | Potency [3] | Potency [4] | Potency [6] | outcome [19] | Potency [7] | Potency [8] | Potency [9] | Potency [10] | Potency [11] | Potency [12] | Potency [13] | Potency [14] | max response [17] -1.52%

[O-][Cl+2]([O-])O
inactive: outcome [1] | outcome [2] | Potency [3] | Potency [4] | Potency [6] | outcome [19] | Potency [7] | Potency [10] | Potency [11] | Potency [12] | Potency [13] | Potency [14] | Potency [15] | outcome [16] | max response [17] -4.77% | activation [18] 0.222%

Clc1ccc(C(Cl)(Cl)Cl)c(Cl)c1
inactive: outcome [1] | Potency [3] | Potency [4] | outcome [19] | Potency [7] | Potency [8] | Potency [9] | Potency [11] | Potency [13] | Potency [14] | Potency [15] | outcome [16] | max response [17] 8.02% | activation [18] -0.0334% | max response [20] -1.74%

CC(Cl)CCl (stereo not drawn)
inactive: outcome [1] | outcome [2] | Potency [3] | Potency [4] | outcome [5] | Potency [6] | outcome [19] | Potency [7] | Potency [9] | Potency [10] | Potency [12] | Potency [13] | Potency [14] | Potency [15] | activation [18] 0.619% | max response [20] -12.6%

Clc1ccc(C(Cl)(Cl)Cl)cc1Cl
inactive: outcome [1] | outcome [2] | outcome [5] | Potency [8] | Potency [9] | Potency [12] | Potency [13] | Potency [14] | Potency [15] | outcome [16] | max response [17] -3.13% | activation [18] 0.791% | max response [20] -18%
